The results in this text go back to PubChem BioAssay AID1851 (National Center for Advancing Translational Sciences (NCATS), 2009).

Structures are written as SMILES. The campaign covered roughly 16,000 compounds. About 5,100 (32%) were called active. Roughly 25% stayed inconclusive and do not appear here. The list shows a part of the results. Unmarked numbers belong to inactive results. Calls follow the shape of the dose curve; as a rule, active = well fitted curve in the direction sought with a large enough effect; inconclusive = small, poorly fitted or top-dose-only effect, or effect the other way; inactive = no such curve, though single readings can be large or run the other way.
% is scaled to controls: 0 for no effect and ±100 for the full control effect.

For the test, the target named is Cytochrome P450 3A4 (Homo sapiens) (UniProt P08684). The experiment in a line: Cytochrome panel assay with activity outcomes. The settings on record: recombinant CYP, pro-luciferin dealkylation, luminescence, p450-cyp3a4; series mostly up to 57.1 µM.
Sequence of Cytochrome P450 3A4 (Homo sapiens) (P08684 whole entry, looked up): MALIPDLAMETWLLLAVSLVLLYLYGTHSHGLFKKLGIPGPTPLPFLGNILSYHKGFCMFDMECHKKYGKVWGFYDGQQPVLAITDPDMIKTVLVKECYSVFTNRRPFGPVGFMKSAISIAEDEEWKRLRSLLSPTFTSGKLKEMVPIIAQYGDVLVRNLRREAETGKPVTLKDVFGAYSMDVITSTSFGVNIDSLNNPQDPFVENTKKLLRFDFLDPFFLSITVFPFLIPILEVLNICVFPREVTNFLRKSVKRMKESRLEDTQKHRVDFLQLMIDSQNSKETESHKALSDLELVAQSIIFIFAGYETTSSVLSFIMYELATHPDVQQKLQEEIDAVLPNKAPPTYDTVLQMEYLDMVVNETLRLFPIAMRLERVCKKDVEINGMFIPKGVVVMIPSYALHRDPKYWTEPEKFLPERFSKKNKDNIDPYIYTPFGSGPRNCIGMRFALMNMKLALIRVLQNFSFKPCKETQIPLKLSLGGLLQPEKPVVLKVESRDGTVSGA
For `C[N+]1(CC(=O)OCCCc2ccccc2)CCOCC1`, the AC50 (in general, the midpoint of the concentration-response curve, whichever way the signal moves) is “inactive”.
As to `O=C(C[C@@H]1C=Cc2ccccc2N1C(=O)c1ccccc1)c1ccccc1`, the AC50 is 3.98 µM (active).
As to `Cc1noc(C)c1-c1cncnc1NCCN1CCOCC1`, the AC50 is 6.31 µM (active).
As to `Cc1cc(SCC(=O)c2ccccc2)nc(SCC(=O)c2ccccc2)n1`, the AC50 is 2.82 µM (active).
`COc1ccccc1CN1CCC2(CC1)CCN(C(=O)c1cccn1C)CC2`: the AC50 result was “inactive”.
On to `CC(=O)NCCc1c(Cc2ccccc2)[nH]c2ccccc12`, for which the AC50 is 7.94 µM (active).
As to `C[C@@]12CC3CC(N)(C1)C[C@@](C)(C3)C2`, the activity, negative = inhibition is 5.36% [at 25.6 µM].
As to `COC(=O)N/N=C\C=C\c1ccc2c(c1)OCO2`, the AC50 result was “inactive”.
The same measure, in the same setting: for `COc1ccc(-c2cc(C(F)(F)F)nc(NCc3cccnc3)n2)cc1` the value was 4.47 µM (active).
Same read-out and setting: the result for `COc1ccccc1N1CCN(Cc2cc(=O)n3ccsc3n2)CC1` reads “inactive”; that for `CCOc1ccc(C(=O)NC(=S)N(Cc2ccccc2)Cc2ccccc2)cc1`, 10 µM (active).
On the same count and under the same terms, for `O=c1c2ccccc2nc(-c2ccc(Br)cc2)n1Cc1ccccc1` the value was “inactive”.
Turning to `COc1cc2c(cc1OC)/C(=C/C(=O)N1CCOCC1)NC(C)(C)C2`, the AC50 entry was “inactive”.
Still for that read-out and setting: for `COc1cccc(Nc2ncc3nc(C)c(=O)n(CCC#N)c3n2)c1` the value was 12.6 µM (active).
The same measure, in the same setting: for `COc1ccc(O[C@H]2C=C[C@@H](c3ccccc3)O[C@@H]2CO/N=C\[C@@H](C)[C@H](OCc2ccccc2)C(C)C)cc1` the value was 3.98 µM (active); for `CNc1ncncc1-c1ccccc1C(F)(F)F`, 0.794 µM (active); for `COc1ccc2[nH]cc(CCNc3ncnc4ccc(-c5ccc(C(=O)N(C)C)cc5)cc34)c2c1`, 2.51 µM (active).
Same read-out and setting: for `O=C1CCCN1c1ccc(S(=O)(=O)Oc2cccc(Cl)c2)cc1[N+](=O)[O-]` the value was 12.6 µM (active); for `O=C(CN(c1ccccc1)S(=O)(=O)c1ccccc1[N+](=O)[O-])NN=C1CCCCCCC1`, “inactive”.
With `CN(CC(=O)Nc1cccc2c1CCCC2)S(=O)(=O)c1ccc(Br)cc1`, the AC50 is 8.91 µM (active).
Still for that read-out and setting: the result for `CN1CCN(c2ccc([N+](=O)[O-])cc2NC(=O)c2ccccc2Cl)CC1` reads “inactive”; that for `NS(=O)(=O)c1cc(Cl)c(Cl)c(S(N)(=O)=O)c1`, “inactive”.
On the same count and under the same terms, the result for `COc1ccc2nc3c(c([Si](C)(C)C(C)(C)C)c2c1)Cn1c-3cccc1=O` reads 1.58 µM (active); that for `COc1ccc(CCNC(=O)COc2ccc(S(=O)(=O)NC3CCCCC3)cc2Cl)cc1`, 7.08 µM (active).
Still for that read-out and setting: for `COc1cccc(NC(=O)C2c3cc(OC)c(OC)cc3C(=O)N(C)C2c2cccnc2)c1` (centres undefined) the value was 12.6 µM (active); for `Cc1ccc(C2C(C(=O)c3sc(C)nc3C)=C(O)C(=O)N2CCN2CCOCC2)o1` (centres undefined), “inactive”; for `O=C(NC(=S)Nc1ccc(Oc2ccc(Cl)cc2)cc1)c1ccccc1`, “inactive”.
Turning to `CN1CCc2[nH]nc(-c3n[nH]c4c3CN(C)CC4)c2C1`, the activity, negative = inhibition is -6.16% [at 11.4 µM].
Take `COc1cc2c(C(=O)N3CCN(C)CC3)c(C)n(-c3ccccc3)c2cc1Br`: the AC50 is 1.12 µM (active).
Turning to `COc1nc(Oc2ccc(/C=N/O)cc2)nc(N(C)C)n1`, the activity, negative = inhibition is -3.18% [at 2.29 µM].
`CO[C@@H]1COC(=O)CC=C[C@@H](C)[C@@H]2C=C[C@H](O)[C@@H](COC(=O)[C@H](C)NC(=O)CC=C[C@H]1C)O2`: the activity, negative = inhibition was -23.2% [at 11.4 µM].
On the same count and under the same terms, for `OCCCSCCO` the value was -9.23% [at 11.4 µM].
For the compound `CCOC(=O)c1sc(NC(C)=O)nc1-c1ccccc1`, the activity, negative = inhibition was -5.57% [at 2.29 µM].
Same read-out and setting: for `O=S(=O)(O)c1cc(O)c2c(N=Cc3ccccc3O)cc(S(=O)(=O)O)cc2c1` the value was 0.658% [at 11.4 µM].
For `CC1(C)S[C@@H]2[C@H](NC(=O)[C@H](C(=O)O)c3ccsc3)C(=O)N2[C@H]1C(=O)O`, the activity, negative = inhibition was -5.72% [at 25.6 µM].
As for `Cc1ccc(-c2ccc(CCC(=O)O)o2)cc1`, the AC50 entry is “inactive”.
On the same count and under the same terms, for `COc1ccc(NC(=O)N2CC[C@@]3(CCCN(C(C)=O)C3)C2)cc1` the value was “inactive”.
On the same count and under the same terms, for `CCOC(=O)c1oc2nc(CC(C)C)c3c(c2c1N)CCC3` the value was 3.16 µM (active).
For the compound `O=C(Nc1nnc(CCS(=O)(=O)c2ccc(Br)cc2)s1)c1ccc([N+](=O)[O-])cc1`, the activity, negative = inhibition is -8.9% [at 2.29 µM].
For `O=C(N/N=C1\CCCc2ccccc21)c1ccc([N+](=O)[O-])cc1Cl`, the activity, negative = inhibition was -11.3% [at 2.29 µM].
For the compound `COc1ncc2ncc(=O)n(C3CC3)c2n1`, the AC50 entry was “inactive”.
Still for that read-out and setting: for `CC(C(=O)NC1CCCC1)N(C(=O)c1ccc(-c2ccccc2)[nH]1)c1ccccc1F` (centres undefined) the value was 3.98 µM (active).
On the same count and under the same terms, the result for `CC(=O)OCC(=O)[C@@]1(O)CC[C@@H]2[C@H]3CCC4=CC(=O)CC[C@]4(C)[C@]3(F)[C@@H](O)C[C@@]21C` reads “inactive”; that for `CCCCNC(=O)CN1C(=O)NC2(CCCc3ccccc32)C1=O` (centres undefined), “inactive”.
With `CN(C)CCO[C@@H](c1ccc(Cl)cc1)c1ccccn1`, the activity, negative = inhibition was 2.09% [at 25.6 µM].
For `Cc1ccccc1-c1cc(C(=O)n2cccn2)c2cc(Cl)ccc2n1`, the AC50 result is “inactive”.
Still for that read-out and setting: for `CS(=O)(=O)N1CCC2(CC1)CN(Cc1cc(C(F)(F)F)cc(C(F)(F)F)c1)C2` the value was “inactive”; for `Cc1ccn2cc(CSc3ccccc3N)nc2c1`, 3.98 µM (active); for `CN(C)C(=O)c1ccc(-c2cc(NCc3cccnc3)ncn2)cc1`, 15.8 µM (active).
Still for that read-out and setting: for `OCCN1CCN(C(=S)c2ccc(Br)cc2)CC1` the value was “inactive”.
The same measure, in the same setting: for `Cc1cnc(CNc2ncncc2-c2ccccc2CN(C)C)cn1` the value was 3.16 µM (active); for `N[C@H](C(=O)O)c1nn[nH]n1`, “inactive”.
Take `COc1ccc(-c2cc(C(F)F)nc(-n3nc(C)cc3C)n2)cc1`: the AC50 was 10 µM (active).
For `O=S(=O)(Nc1nc(-c2sccc2Cl)cs1)c1cc(Cl)ccc1Cl`, the AC50 was 7.94 µM (active).
Same read-out and setting: the result for `N[C@@H](C(=O)O)c1ccc(C(=O)O)c(C(=O)O)c1` reads “inactive”.
With `C/C=C\C1=C(CO)C(=O)C2O[C@]2(CC=C(C)C)C1=O` (some centres undefined), the activity, negative = inhibition was -13.4% [at 11.4 µM].
Same read-out and setting: for `CO[C@]1(NC(=O)Cc2cccs2)C(=O)N2C(C(=O)O)=C(COC(N)=O)CS[C@H]21` the value was -15.5% [at 25.6 µM]; for `CCOC(=O)N/N=C1/C[C@@H](O)[C@@H](O)[C@@H]2[C@@H]3C(=O)N(c4cccc(Oc5ccccc5)c4)C(=O)[C@H]3CC[C@H]12`, -29.2% [at 11.4 µM].
Consider `COC(=O)[C@@]1(Cc2ccc(F)cc2)[C@H]2c3cc(C(=O)N(C)C)n(Cc4ccc(Cl)c(C(F)(F)F)c4)c3C[C@H]2CN1C(=O)c1ccccc1`, for which the AC50 was 2 µM (active).
